Data on six molecules can be found in PubChem BioAssay (EPA / NIEHS).

Records with an inconclusive call do not appear. Where a structure was tested more than once in an assay, its records may differ in their call. Activity calls are given as the source filed them. How the source made its calls: active means hit-call score of the fitted dose curve at least 0.9, where 1 is the maximum; inconclusive means response in the unintended direction; inactive means score below 0.9.

Test [1] addresses human Casein Kinase 1-delta (CK1D), CSNK1D (gene 1453) (UniProt P48730). The experiment in a line: NVS_ENZ_hCK1D: NovaScreen (NVS) Enzymatic Assay for human Casein Kinase 1-delta (CK1D) (AID 2283148). The procedure, abridged:
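Recombinant human CK1-delta, cell-free; fluorescent substrate with electrophoretic mobility-shift separation of product, read 1 h after dosing. Single 25 uM duplicate screen, then concentration-response up to 50 uM; loss of signal vs DMSO.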

The target in test [2] is human Colony Stimulating Factor 1 Receptor (CSF1R), CSF1R (gene 1436) (UniProt P07333). As to the kind of experiment: NVS_ENZ_hCSF1R: NovaScreen (NVS) Enzymatic Assay for human Colony Stimulating Factor 1 Receptor (CSF1R) (AID 2283150). The procedure, abridged: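 Cell-free recombinant human CSF1R kinase with fluorescent substrate, product separated by electrophoretic mobility shift; read 1 h after dosing. Primary screen at 25 uM in duplicate, actives then in concentration-response up to 50 uM, relative to DMSO.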
Chain of human Colony Stimulating Factor 1 Receptor (CSF1R), CSF1R (gene 1436) (P07333 whole entry, looked up): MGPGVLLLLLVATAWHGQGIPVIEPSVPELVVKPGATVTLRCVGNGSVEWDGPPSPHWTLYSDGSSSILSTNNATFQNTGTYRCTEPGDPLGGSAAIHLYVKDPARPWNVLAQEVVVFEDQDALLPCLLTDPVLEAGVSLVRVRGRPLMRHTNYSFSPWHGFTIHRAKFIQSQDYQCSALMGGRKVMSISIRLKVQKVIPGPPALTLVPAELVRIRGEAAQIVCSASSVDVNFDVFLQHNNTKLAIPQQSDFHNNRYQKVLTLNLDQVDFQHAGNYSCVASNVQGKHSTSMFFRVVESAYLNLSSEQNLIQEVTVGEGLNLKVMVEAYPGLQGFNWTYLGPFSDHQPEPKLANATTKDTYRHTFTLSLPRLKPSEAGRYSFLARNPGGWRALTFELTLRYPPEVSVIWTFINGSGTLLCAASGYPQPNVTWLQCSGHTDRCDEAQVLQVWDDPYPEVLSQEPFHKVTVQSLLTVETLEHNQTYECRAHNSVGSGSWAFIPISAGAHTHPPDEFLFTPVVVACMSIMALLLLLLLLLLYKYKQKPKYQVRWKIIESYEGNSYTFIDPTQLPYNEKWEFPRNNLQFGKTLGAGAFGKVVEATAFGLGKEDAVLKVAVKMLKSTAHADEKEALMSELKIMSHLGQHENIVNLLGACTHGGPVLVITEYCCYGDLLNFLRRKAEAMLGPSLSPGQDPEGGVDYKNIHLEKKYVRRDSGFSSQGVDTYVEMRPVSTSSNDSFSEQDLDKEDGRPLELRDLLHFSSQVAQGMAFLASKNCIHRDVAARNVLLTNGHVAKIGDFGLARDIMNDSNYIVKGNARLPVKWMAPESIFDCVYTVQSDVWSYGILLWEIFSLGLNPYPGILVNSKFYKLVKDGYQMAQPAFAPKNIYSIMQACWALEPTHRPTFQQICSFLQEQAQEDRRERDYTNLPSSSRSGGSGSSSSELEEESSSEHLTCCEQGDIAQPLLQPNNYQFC

The target in test [3] is human Ephrin type-A Receptor 2 (EphA2), EPHA2 (gene 1969) (UniProt P29317). As to the kind of experiment: NVS_ENZ_hEphA2: NovaScreen (NVS) Enzymatic Assay for human Ephrin type-A Receptor 2 (EphA2) (AID 2283155). The protocol:
NVS_ENZ_hEphA2 is a biochemical, single-readout assay that uses extracted gene-proteins in a cell-free assay. Measurements were taken 1 hour after chemical dosing in a 384-well plate.NVS_ENZ_hEphA2 is one of one assay component(s) measured or calculated from the NVS_ENZ_hEphA2 assay. It is designed to make measurements of enzyme activity, a form of enzyme reporter, as detected with fluorescence intensity signals by Fluorescence and electrophoretic mobility shift technology.Data from the assay component NVS_ENZ_hEphA2 was analyzed into 1 assay endpoint. This assay endpoint, NVS_ENZ_hEphA2, was analyzed in the positive analysis fitting direction relative to DMSO as the negative control and baseline of activity. Using a type of enzyme reporter, loss-of-signal activity can be used to understand changes in the enzymatic activity as they relate to the gene EPHA2. Furthermore, this assay endpoint can be referred to as a primary readout, because this assay has produced multiple assay endpoints where this one serves a enzymatic activity function. To generalize the intended target to other relatable targets, this assay endpoint is annotated to the kinase intended target family, where the subfamily is receptor tyrosine kinase.
Binding assays used specific radioligands (tritiated, iodinated) with non-radioactive competitive displacement ligands in agonist or antagonist protocols (as indicated) and various reference compounds and inhibitors to titrate specific binding to receptors and transporters. Most enzyme assays (CYPs, kinases, phosphatases, proteases, HDACs) used recombinant protein and specific substrates (fluorescence mostly, some colorimetric and radioactive) and inhibitors, followed by a biochemical separation of substrate and product. All assays for the biochemical HTS were initially run in duplicate at a single concentration (10 uM for CYP450 assays and 25 uM for all others). […]

Test [4] concerns the target human Ephrin type-A Receptor 1 (EphA1), EPHA1 (gene 2041) (UniProt P21709). As to the kind of experiment: NVS_ENZ_hEphA1: NovaScreen (NVS) Enzymatic Assay for human Ephrin type-A Receptor 1 (EphA1) (AID 2283158).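 Further: activity is signal loss versus DMSO meaning EphA1 kinase inhibition.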 The procedure, abridged: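 Cell-free enzymatic assay with recombinant EphA1 and fluorescent substrate; product separated by electrophoretic mobility shift, fluorescence intensity read 1 hour after dosing. Loss of signal versus DMSO baseline; primary duplicate screen at 25 uM, actives followed to 50 uM top concentration.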

The target in test [5] is human Ephrin type-B Receptor 2 (EphB2), EPHB2 (gene 2048) (UniProt P29323). As to the kind of experiment: NVS_ENZ_hEphB2: NovaScreen (NVS) Enzymatic Assay for human Ephrin type-B Receptor 2 (EphB2) (AID 2283156). The procedure, abridged:
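Recombinant kinase with fluorescent substrate, product separated by electrophoretic mobility shift, read 1 h after dosing. Duplicate 25 uM screen, then singleton concentration-response to 50 uM max; loss of signal versus DMSO.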

Chain of human Ephrin type-A Receptor 2 (EphA2), EPHA2 (gene 1969) (P29317 whole entry, looked up): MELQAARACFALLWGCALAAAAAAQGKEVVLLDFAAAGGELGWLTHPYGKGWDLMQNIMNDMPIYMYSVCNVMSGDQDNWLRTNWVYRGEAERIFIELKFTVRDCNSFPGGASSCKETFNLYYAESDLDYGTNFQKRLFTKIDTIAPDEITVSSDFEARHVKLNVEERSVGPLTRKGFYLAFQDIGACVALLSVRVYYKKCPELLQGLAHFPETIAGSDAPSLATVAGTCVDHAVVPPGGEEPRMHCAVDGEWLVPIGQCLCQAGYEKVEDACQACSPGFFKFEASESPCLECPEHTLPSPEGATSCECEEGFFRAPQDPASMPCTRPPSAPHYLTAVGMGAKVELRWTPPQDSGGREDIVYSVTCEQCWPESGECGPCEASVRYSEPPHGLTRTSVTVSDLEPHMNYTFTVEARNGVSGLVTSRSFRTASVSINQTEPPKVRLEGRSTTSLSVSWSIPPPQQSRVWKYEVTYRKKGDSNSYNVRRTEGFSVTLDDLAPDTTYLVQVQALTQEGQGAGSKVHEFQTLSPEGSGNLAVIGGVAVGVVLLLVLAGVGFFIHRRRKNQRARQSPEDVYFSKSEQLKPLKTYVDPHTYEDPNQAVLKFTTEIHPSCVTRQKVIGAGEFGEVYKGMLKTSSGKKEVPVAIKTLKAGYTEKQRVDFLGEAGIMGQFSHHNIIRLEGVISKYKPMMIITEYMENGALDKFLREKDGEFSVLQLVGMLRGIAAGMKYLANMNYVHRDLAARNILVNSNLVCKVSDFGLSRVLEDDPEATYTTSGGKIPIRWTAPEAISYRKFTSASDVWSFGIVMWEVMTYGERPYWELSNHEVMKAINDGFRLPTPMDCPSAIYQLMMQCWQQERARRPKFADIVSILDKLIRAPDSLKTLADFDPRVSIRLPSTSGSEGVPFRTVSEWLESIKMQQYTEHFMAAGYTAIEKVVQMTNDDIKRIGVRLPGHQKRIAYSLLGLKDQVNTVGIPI
Chain of human Ephrin type-A Receptor 1 (EphA1), EPHA1 (gene 2041) (P21709 whole entry, looked up): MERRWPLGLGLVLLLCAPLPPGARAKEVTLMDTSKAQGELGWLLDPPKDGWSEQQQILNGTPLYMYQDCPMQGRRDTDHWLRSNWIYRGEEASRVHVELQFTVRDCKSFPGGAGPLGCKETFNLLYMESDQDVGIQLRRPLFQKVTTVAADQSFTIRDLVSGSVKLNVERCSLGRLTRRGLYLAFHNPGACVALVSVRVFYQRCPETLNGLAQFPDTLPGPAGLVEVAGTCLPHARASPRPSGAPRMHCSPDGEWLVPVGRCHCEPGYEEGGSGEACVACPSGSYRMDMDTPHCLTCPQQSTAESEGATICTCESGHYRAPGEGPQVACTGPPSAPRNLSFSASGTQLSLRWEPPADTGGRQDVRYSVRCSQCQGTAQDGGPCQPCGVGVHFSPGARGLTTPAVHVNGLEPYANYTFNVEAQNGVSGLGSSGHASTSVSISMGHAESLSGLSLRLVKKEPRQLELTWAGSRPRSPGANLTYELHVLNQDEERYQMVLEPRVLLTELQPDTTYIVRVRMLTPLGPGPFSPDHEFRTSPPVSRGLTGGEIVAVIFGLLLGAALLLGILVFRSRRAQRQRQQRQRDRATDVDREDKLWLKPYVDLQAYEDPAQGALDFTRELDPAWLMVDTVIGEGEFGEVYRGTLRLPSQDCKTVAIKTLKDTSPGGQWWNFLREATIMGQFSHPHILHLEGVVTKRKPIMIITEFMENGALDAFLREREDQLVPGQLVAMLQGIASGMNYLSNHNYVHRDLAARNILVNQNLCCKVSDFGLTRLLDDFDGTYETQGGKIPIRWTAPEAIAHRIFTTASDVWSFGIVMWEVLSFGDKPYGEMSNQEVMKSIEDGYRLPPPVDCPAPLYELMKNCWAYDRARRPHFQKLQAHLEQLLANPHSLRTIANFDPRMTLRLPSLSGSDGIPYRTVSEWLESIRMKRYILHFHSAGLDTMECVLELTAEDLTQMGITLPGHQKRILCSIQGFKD
Chain of human Casein Kinase 1-delta (CK1D), CSNK1D (gene 1453) (P48730 whole entry, looked up): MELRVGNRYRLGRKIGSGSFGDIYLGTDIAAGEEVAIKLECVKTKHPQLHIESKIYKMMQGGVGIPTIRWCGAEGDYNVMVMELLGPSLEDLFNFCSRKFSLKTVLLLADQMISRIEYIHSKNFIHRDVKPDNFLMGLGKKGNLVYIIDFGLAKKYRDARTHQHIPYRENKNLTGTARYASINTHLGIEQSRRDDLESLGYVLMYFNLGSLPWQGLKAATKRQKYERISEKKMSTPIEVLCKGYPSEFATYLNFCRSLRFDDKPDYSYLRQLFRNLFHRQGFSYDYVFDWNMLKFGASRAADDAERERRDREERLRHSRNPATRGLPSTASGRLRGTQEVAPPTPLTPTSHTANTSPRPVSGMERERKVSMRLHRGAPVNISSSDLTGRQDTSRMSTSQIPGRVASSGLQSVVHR
Chain of human Ephrin type-B Receptor 2 (EphB2), EPHB2 (gene 2048) (P29323 whole entry, looked up): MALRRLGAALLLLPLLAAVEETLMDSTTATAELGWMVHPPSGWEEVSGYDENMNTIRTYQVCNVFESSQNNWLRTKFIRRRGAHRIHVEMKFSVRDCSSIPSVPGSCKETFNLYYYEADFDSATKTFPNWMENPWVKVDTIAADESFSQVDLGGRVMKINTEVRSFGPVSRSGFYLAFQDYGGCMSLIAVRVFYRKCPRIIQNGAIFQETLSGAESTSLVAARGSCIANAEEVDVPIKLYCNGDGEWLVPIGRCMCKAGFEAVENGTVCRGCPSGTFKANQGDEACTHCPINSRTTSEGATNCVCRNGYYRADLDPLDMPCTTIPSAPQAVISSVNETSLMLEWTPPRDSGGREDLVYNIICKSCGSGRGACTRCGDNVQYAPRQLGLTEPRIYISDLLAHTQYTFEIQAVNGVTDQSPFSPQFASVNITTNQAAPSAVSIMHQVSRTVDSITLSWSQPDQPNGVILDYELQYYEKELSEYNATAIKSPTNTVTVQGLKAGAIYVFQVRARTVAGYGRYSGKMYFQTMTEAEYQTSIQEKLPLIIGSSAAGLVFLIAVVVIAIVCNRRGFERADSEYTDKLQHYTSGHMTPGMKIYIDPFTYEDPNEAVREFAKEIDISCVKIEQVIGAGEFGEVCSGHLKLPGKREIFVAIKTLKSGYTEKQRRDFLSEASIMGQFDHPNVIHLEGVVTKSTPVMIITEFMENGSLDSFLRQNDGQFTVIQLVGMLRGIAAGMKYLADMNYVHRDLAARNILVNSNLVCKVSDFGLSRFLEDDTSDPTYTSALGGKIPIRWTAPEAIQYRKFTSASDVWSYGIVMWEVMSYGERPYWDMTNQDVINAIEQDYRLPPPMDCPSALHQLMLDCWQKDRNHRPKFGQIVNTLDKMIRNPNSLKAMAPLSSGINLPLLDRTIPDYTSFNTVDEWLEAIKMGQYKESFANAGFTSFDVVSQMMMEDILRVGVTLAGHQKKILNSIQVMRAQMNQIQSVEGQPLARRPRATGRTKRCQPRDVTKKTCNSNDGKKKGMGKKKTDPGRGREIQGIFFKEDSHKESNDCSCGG

For `Nc1nc(N)nc(NC2CC2)n1`, in test [1], the AC50 was 16.3 µM (active).

Take `CCC(=O)Nc1ccc(Cl)c(Cl)c1`: the concentration at half-maximal activity (AC50) in test [1] was 23.6 µM (active).

Consider `CCCOc1nn(C(=O)NS(=O)(=O)c2ccccc2C(=O)OC)c(=O)n1C`, for which the call in test [2] was inactive.

As to `CN(C)[C@@H]1C(=O)C(C(N)=O)=C(O)[C@@]2(O)C(=O)C3=C(O)c4c(O)cccc4[C@@](C)(O)[C@H]3[C@H](O)[C@@H]12`, the concentration at half-maximal activity (AC50) in test [2] is 12.5 µM (active); in test [3], 7.61 µM (active). Moreover, the outcome in test [3] and in test [4] was inactive.

Take `O=C(O)c1cc(Oc2ccc(C(F)(F)F)cc2Cl)ccc1[N+](=O)[O-]`: the call in test [3] and in test [4] was inactive.

Take `CNc1cnn(-c2cccc(C(F)(F)F)c2)c(=O)c1Cl`: the call in test [5] was inactive.

A word on the AC50: it is the concentration at which the activity in the assay is half-maximal.
